Source: PubChem BioAssay
PLC-gamma1 inh – inhibitors of human phospholipase C gamma1 | P19174 | purified PLC-gamma1, fluorogenic substrate, fluorescence | inhibition, % at 12.2 µM | 370,000 tested, 0.84% active | AID 720700; in the data active = inhibition above about 9.5%
PLCb3 inh – inhibitors of human phospholipase C beta3; 370,000 tested, 0.18% active; Purified PLC-beta3, fluorogenic substrate, fluorescence; Q01970; inhibition, % at 12.2 µM
Target sequence (Q01970 whole entry, looked up): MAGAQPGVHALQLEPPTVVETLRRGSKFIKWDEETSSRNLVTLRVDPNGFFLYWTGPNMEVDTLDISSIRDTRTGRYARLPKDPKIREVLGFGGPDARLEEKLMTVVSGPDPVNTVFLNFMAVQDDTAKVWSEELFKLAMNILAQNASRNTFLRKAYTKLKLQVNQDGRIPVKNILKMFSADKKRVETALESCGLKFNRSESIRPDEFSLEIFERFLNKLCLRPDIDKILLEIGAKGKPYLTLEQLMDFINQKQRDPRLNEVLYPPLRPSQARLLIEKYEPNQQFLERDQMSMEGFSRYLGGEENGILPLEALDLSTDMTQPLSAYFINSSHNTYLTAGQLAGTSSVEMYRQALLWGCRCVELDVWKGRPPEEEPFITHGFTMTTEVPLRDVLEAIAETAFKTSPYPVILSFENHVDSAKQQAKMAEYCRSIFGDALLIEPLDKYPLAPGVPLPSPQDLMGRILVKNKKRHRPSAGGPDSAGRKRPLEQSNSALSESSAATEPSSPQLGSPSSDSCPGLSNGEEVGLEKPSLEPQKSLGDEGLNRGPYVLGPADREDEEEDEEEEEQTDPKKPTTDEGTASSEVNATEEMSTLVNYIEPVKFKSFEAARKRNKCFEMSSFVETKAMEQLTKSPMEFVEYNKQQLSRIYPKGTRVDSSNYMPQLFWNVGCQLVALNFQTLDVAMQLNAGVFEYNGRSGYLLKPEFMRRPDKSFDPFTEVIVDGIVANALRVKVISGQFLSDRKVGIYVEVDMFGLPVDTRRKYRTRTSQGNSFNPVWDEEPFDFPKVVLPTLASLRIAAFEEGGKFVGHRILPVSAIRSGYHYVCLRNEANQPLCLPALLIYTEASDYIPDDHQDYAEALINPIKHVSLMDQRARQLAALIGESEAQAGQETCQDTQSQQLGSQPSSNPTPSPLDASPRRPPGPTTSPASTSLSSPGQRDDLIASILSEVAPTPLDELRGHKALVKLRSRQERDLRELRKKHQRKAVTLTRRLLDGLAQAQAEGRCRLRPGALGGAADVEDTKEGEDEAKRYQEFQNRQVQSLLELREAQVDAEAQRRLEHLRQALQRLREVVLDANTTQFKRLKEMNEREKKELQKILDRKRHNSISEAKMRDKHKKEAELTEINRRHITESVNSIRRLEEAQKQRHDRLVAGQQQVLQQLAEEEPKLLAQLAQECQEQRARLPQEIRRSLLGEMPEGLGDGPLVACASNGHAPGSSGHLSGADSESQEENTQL
GC-B act – GC-B (human) receptor activation; P20594; HEK293-GC-B cells, CNP EC30, cGMP TR-FRET; 0% at EC30 CNP, 100% saturating CNP; activation, % at 10 µM; 370,000 tested, 0.11% active;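 active = activation at 10 µM reaching about 35% in either raw or pattern-adjusted values, limit read from the data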
NPR1 activator – GC-A (human) enzyme activation | activation, % at 10 µM | HEK293 GC-A cells, cGMP TR-FRET, EC30 ANP; 0% at EC30 ANP, 100% saturating ANP | AID 1671463 | P16066 | 370,000 tested, 0.14% active; in the data active = activation above about 40%
PLCg1 ctr – PLC-gamma1 inhibition, counter-screen for PLC-beta3 hits | shares compounds with PLC-gamma1 inh | purified PLC-gamma1, fluorogenic substrate, fluorescence | inhibition, % at 12.3 µM | 3,300 tested, 3.1% active | AID 743258; in the data active = inhibition above about 9.5%
PLCb3 confirm – human PLC-beta3 inhibition, confirmation | AID 743261 | shares compounds with PLC-gamma1 inh | purified PLC-beta3, fluorogenic substrate fluorescence | inhibition, % at 12.3 µM | 3,300 tested, 1% active
A number is an active result; . = inactive; / = no result shown. Rows were chosen to be rich in hits. Some 1.2% of all compounds tested hit in one or more screens of this group. Cut-off read from the data, not from the text of the source, unless noted: active = inhibition above about 11%; inactive = the rest.

SMILES	PLC-gamma1 inh	PLCb3 inh	GC-B act	NPR1 activator	PLCg1 ctr	PLCb3 confirm
CCOc1cc(CNCCc2ccc(S(N)(=O)=O)cc2)ccc1OCc1ccc(Cl)cc1	21	.	.	.	.	.
CS(=O)(=O)N1CCN(c2ccccc2[N+](=O)[O-])CC1	15	.	.	.	.	.
O=C(Nn1c(SCc2cccc([N+](=O)[O-])c2)nc2ccccc2c1=O)c1ccccc1	11	.	.	.	.	.
Cc1cccc2c1N(C)C(=O)C2=O	.	.	.	.	/	/
O=C1C(=O)N(CCO)C(c2ccc(Br)cc2)/C1=C(\O)c1ccccc1 (stereo not drawn)	12	.	.	.	.	.
CC(C)(C)OC(=O)NCCCC[C@H](NC(=O)c1[nH]cnc1C(=O)N[C@@H](Cc1ccccc1)C(=O)OCc1ccccc1)C(=O)OC(C)(C)C	10.0	.	.	.	.	.
COc1ccc(CCNC(=O)c2c(O)c3c([nH]c2=O)CCCC3)cc1	11.1	.	.	.	.	.
CSc1cccc(NC(=O)C2CCN(S(=O)(=O)c3cnc[nH]3)CC2)c1	.	.	.	.	/	/
Cc1ccc(C(=O)Nc2ccn(Cc3ccc(F)cc3)n2)o1	.	.	.	.	/	/
CCCNC(=O)c1ccc(S(=O)(=O)c2ccc(OC)cc2)c([N+](=O)[O-])c1	.	.	.	.	/	/
Cc1ccc(S(=O)(=O)N2C3CCCCC3O[C@H]2CC(=O)c2ccc(F)cc2)cc1 (stereo partly drawn)	11	.	.	.	.	.
NS(=O)(=O)c1ccc(-c2ccc(/C=C3\C(=O)Nc4cc(Cl)ccc43)o2)cc1	.	.	.	.	/	/
O=C1CC(N(CCc2ccccc2)C(=S)Nc2ccccc2)C(=O)N1c1ccc(F)cc1 (stereo not drawn)	.	.	.	.	/	/
CC(=O)Nc1ccc(OC(=O)c2ccc(Cl)cc2)cc1	.	11	.	.	.	.
Nc1nc(SCC(=O)Nc2ccccc2-c2ccccc2)n[nH]1	.	.	.	.	/	/
O=C(NCc1ccccc1)c1onc(CSc2ccc(F)c(F)c2)c1C(=O)NCc1ccccc1	.	11	.	.	.	.
CC(C)[C@@H]1CC[C@@H](C)C[C@H]1OC(=O)C[n+]1cc(-c2ccc(Cl)cc2)n2c1CCCCC2	11.5	.	.	.	.	.
CCn1cc(Br)c(C(=O)NCc2ccco2)n1	10	.	.	.	.	.
O=[N+]([O-])c1cccc(N=Cc2ccccc2)c1	.	.	.	.	/	/
Cc1[nH][nH]c(=O)c1C(c1ccc(-c2ccc(F)cc2)o1)c1c(C)[nH][nH]c1=O	11	.	.	.	.	.
COc1ccc(CCN(C)C(=O)CN2C(=O)NC3(CCCc4ccccc43)C2=O)cc1OC (stereo not drawn)	12	.	.	.	.	.
COc1ccc(CC(=O)Nc2nc(-c3cc(OC)ccc3OC)cs2)cc1	.	.	.	.	/	/
Cc1ccc(NS(=O)(=O)c2ccc(NC(=O)C(C)Sc3ccc(Cl)cc3)cc2)c(C)c1 (stereo not drawn)	.	.	.	.	/	/
C=CC[C@H](CC(=O)N(CCO)Cc1ccccc1)C(=O)N[C@@H](COC(=O)[C@@H](CC=C)CC(=O)OC(C)(C)C)Cc1c[nH]c2ccccc12	.	12	.	.	.	.
CC(=O)NC1CC(C)(C)N(OC(C)=O)C(C)(C)C1	10	.	.	.	.	.
SMILES	PLC-gamma1 inh	PLCb3 inh	GC-B act	NPR1 activator	PLCg1 ctr	PLCb3 confirm
CCOC(=O)C1=C(C)N(C[C@@H]2CC[C@@H](Cc3ccc(-c4ccccc4)cc3)O2)C(=O)NC1c1ccc(SCc2ccco2)c([N+](=O)[O-])c1 (stereo partly drawn)	.	.	.	.	/	/
O=C(Nc1ccccc1)c1ccc(S(=O)(=O)NCc2cccnc2)cc1	10	.	.	.	.	.
O=C1c2ccc(Oc3ccc([N+](=O)[O-])cc3)cc2C(=O)N1CCO	.	.	.	.	/	/
CCCCCCCCCCOC(=O)Cn1c(COc2ccccc2)[n+](C)c2ccccc21	9.5	.	.	.	.	.
Cc1ccc(F)cc1NC(=O)CCOc1ccccc1	11	11	.	.	.	.
COc1ccnc2c1c(=O)n(Cc1ccccc1Cl)c(=O)n2C	.	.	.	.	/	/
CC(=O)Nc1cccc(C(=O)OC(C)C(=O)NCc2ccc3c(c2)OCO3)c1 (stereo not drawn)	9.9	.	.	.	.	.
Cc1ccc(Nc2ncnc(N)n2)cc1C	10	.	.	.	.	.
CC(=O)c1ccc(S(=O)(=O)N2CCCc3ccccc32)cc1	.	.	.	.	/	/
